From the supplement of paper PMC8975748
Structures can show the parent of a compound that is named as a salt. ± gives the standard deviation of the averaged measurements.

Tests used:
[1] = test system: Saccharomyces cerevisiae BY4741 SeMeCo community; assay: mean cell size (pixel area) (pixels); higher = larger cells; conditions: 10 µM; 24 h; SM minimal medium
How it was run: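 A Saccharomyces cerevisiae BY4741 community carrying four plasmids, each with a fluorescent marker and each complementing one auxotrophy, was exposed for 24 h to drug at a final 10 µM in SM medium in acoustically predosed 384-well plates. The overnight preculture (OD600 = 1.0) was diluted to OD600 = 0.3 before 70 µl was added per well. Cells were then fixed with paraformaldehyde, imaged by automated confocal microscopy and analysed in Harmony to derive mean cell pixel area per well, averaged over 3 replicates. Same SeMeCo high-content imaging drug screen: Selleck FDA-approved drugs at 10 µM, 24 h in SM medium, 384-well plates, 3 replicates.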

[2] = test system: Saccharomyces cerevisiae BY4741 SeMeCo community; assay: z-score of subpopulation abundance vs DMSO median, subpopulation auxotrophic for M; higher = larger share of this subpopulation than in DMSO controls; conditions: 10 µM; 24 h; SM minimal medium; subpopulation (auxotrophy): M
How it was run: (§1)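 A Saccharomyces cerevisiae BY4741 community carried four plasmids, each restoring one auxotrophy and encoding a distinct fluorescent protein. It was pre-grown overnight to OD600 1.0, diluted to 0.3, and 70 µl was added to 384-well plates acoustically predosed with library drugs (10 µM final), then grown 24 h in minimal SM medium. Cells were paraformaldehyde-fixed and imaged by automated confocal microscopy, with single-auxotroph fluorescent strains setting thresholds and autofluorescence correction. Each subpopulation's abundance was scored as a z-score against the vehicle-well median.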

[3] = test system: Saccharomyces cerevisiae BY4741 SeMeCo community; assay: z-score of subpopulation abundance vs DMSO median, subpopulation auxotrophic for L; higher = larger share of this subpopulation than in DMSO controls; conditions: 10 µM; 24 h; SM minimal medium; subpopulation (auxotrophy): L
How it was run: as §1

[4] = test system: Saccharomyces cerevisiae BY4741 SeMeCo community; assay: z-score of subpopulation abundance vs DMSO median, subpopulation auxotrophic for U; higher = larger share of this subpopulation than in DMSO controls; conditions: 10 µM; 24 h; SM minimal medium; subpopulation (auxotrophy): U
How it was run: as §1

[5] = test system: Saccharomyces cerevisiae BY4741 SeMeCo community; assay: z-score of subpopulation abundance vs DMSO median, subpopulation auxotrophic for LU; higher = larger share of this subpopulation than in DMSO controls; conditions: 10 µM; 24 h; SM minimal medium; subpopulation (auxotrophy): LU
How it was run: as §1

[6] = test system: Saccharomyces cerevisiae BY4741 SeMeCo community; assay: z-score of subpopulation abundance vs DMSO median, subpopulation auxotrophic for LM; higher = larger share of this subpopulation than in DMSO controls; conditions: 10 µM; 24 h; SM minimal medium; subpopulation (auxotrophy): LM
How it was run: as §1

[7] = test system: Saccharomyces cerevisiae BY4741 SeMeCo community; assay: z-score of subpopulation abundance vs DMSO median, subpopulation auxotrophic for HM; higher = larger share of this subpopulation than in DMSO controls; conditions: 10 µM; 24 h; SM minimal medium; subpopulation (auxotrophy): HM
How it was run: as §1

[8] = test system: Saccharomyces cerevisiae BY4741 SeMeCo community; assay: z-score of subpopulation abundance vs DMSO median, subpopulation auxotrophic for HU; higher = larger share of this subpopulation than in DMSO controls; conditions: 10 µM; 24 h; SM minimal medium; subpopulation (auxotrophy): HU
How it was run: as §1

[9] = test system: Saccharomyces cerevisiae BY4741 SeMeCo community; assay: z-score of subpopulation abundance vs DMSO median, subpopulation auxotrophic for UM; higher = larger share of this subpopulation than in DMSO controls; conditions: 10 µM; 24 h; SM minimal medium; subpopulation (auxotrophy): UM
How it was run: as §1

[10] = test system: Saccharomyces cerevisiae BY4741 SeMeCo community; assay: z-score of subpopulation abundance vs DMSO median, subpopulation auxotrophic for HL; higher = larger share of this subpopulation than in DMSO controls; conditions: 10 µM; 24 h; SM minimal medium; subpopulation (auxotrophy): HL
How it was run: as §1

[11] = test system: Saccharomyces cerevisiae BY4741 SeMeCo community; assay: z-score of subpopulation abundance vs DMSO median, subpopulation auxotrophic for HLU; higher = larger share of this subpopulation than in DMSO controls; conditions: 10 µM; 24 h; SM minimal medium; subpopulation (auxotrophy): HLU
How it was run: as §1

[12] = test system: Saccharomyces cerevisiae BY4741 SeMeCo community; assay: z-score of subpopulation abundance vs DMSO median, subpopulation auxotrophic for HLM; higher = larger share of this subpopulation than in DMSO controls; conditions: 10 µM; 24 h; SM minimal medium; subpopulation (auxotrophy): HLM
How it was run: as §1

[13] = test system: Saccharomyces cerevisiae BY4741 SeMeCo community; assay: z-score of subpopulation abundance vs DMSO median, subpopulation auxotrophic for HUM; higher = larger share of this subpopulation than in DMSO controls; conditions: 10 µM; 24 h; SM minimal medium; subpopulation (auxotrophy): HUM
How it was run: as §1

[14] = test system: Saccharomyces cerevisiae BY4741 SeMeCo community; assay: z-score of subpopulation abundance vs DMSO median, subpopulation auxotrophic for LUM; higher = larger share of this subpopulation than in DMSO controls; conditions: 10 µM; 24 h; SM minimal medium; subpopulation (auxotrophy): LUM
How it was run: as §1

[15] = test system: Saccharomyces cerevisiae BY4741 SeMeCo community; assay: z-score of subpopulation abundance vs DMSO median, subpopulation auxotrophic for HLUM; higher = larger share of this subpopulation than in DMSO controls; conditions: 10 µM; 24 h; SM minimal medium; subpopulation (auxotrophy): HLUM
How it was run: as §1

[16] = test system: Saccharomyces cerevisiae BY4741 SeMeCo community; assay: z-score of prototroph abundance vs DMSO median; higher = larger share of this subpopulation than in DMSO controls; conditions: 10 µM; 24 h; SM minimal medium; subpopulation (auxotrophy): Prototroph
How it was run: as §1

[17] = test system: Saccharomyces cerevisiae BY4741 SeMeCo community; assay: z-score of subpopulation abundance vs DMSO median, subpopulation auxotrophic for H; higher = larger share of this subpopulation than in DMSO controls; conditions: 10 µM; 24 h; SM minimal medium; subpopulation (auxotrophy): H
How it was run: as §1

OC[C@H]1O[C@H](OCC2O[C@@H](O)[C@H](O)[C@@H](O)[C@@H]2O)[C@H](O)[C@@H](O)[C@H]1O (stereo partly drawn) [Melibiose]
mean cell size [1]: 12.5 ± 0.29 | z-score of subpopulation abundance [2]: 0.28 | z-score of subpopulation abundance [3]: 0.1 | z-score of subpopulation abundance [4]: 0.61 | z-score of subpopulation abundance [5]: 0.81 | z-score of subpopulation abundance [6]: -0.85 | z-score of subpopulation abundance [7]: -0.15 | z-score of subpopulation abundance [8]: 0.74 | z-score of subpopulation abundance [9]: 0.56 | z-score of subpopulation abundance [10]: 0.32 | z-score of subpopulation abundance [11]: -0.58 | z-score of subpopulation abundance [12]: 1.11 | z-score of subpopulation abundance [13]: 0.46 | z-score of subpopulation abundance [14]: 0.14 | z-score of subpopulation abundance [15]: 1

CN[C@@H]1[C@@H](O)[C@@H](O[C@@H]2[C@@H](O)[C@H](O[C@H]3OC(CN)=CC[C@H]3N)[C@@H](N)C[C@H]2N)OC[C@]1(C)O [Sisomicin sulfate]
mean cell size [1]: 12.12 ± 0.053 | z-score of prototroph abundance [16]: -0.71 | z-score of subpopulation abundance [2]: 1.6 | z-score of subpopulation abundance [3]: 1.01 | z-score of subpopulation abundance [4]: 0.55 | z-score of subpopulation abundance [17]: -0.72 | z-score of subpopulation abundance [5]: 0.28 | z-score of subpopulation abundance [6]: 1.22 | z-score of subpopulation abundance [7]: 0.61 | z-score of subpopulation abundance [8]: 0.07 | z-score of subpopulation abundance [9]: 0.74 | z-score of subpopulation abundance [10]: 0.51 | z-score of subpopulation abundance [11]: 0.06 | z-score of subpopulation abundance [12]: 0.84 | z-score of subpopulation abundance [13]: 0.52 | z-score of subpopulation abundance [14]: 1.13 | z-score of subpopulation abundance [15]: 2.37

O=C1CN(/N=C/c2ccc(-c3ccc([N+](=O)[O-])cc3)o2)C(=O)N1 [Dantrolene sodium hemiheptahydrate]
mean cell size [1]: 12.7 ± 0.17 | z-score of prototroph abundance [16]: 1 | z-score of subpopulation abundance [2]: 3.93 | z-score of subpopulation abundance [3]: 1.44 | z-score of subpopulation abundance [4]: -4.45 | z-score of subpopulation abundance [17]: 2.07 | z-score of subpopulation abundance [5]: -1.88 | z-score of subpopulation abundance [6]: 1.95 | z-score of subpopulation abundance [7]: 1.38 | z-score of subpopulation abundance [8]: -2.96 | z-score of subpopulation abundance [9]: -3.9 | z-score of subpopulation abundance [10]: 1.61 | z-score of subpopulation abundance [11]: -1.02 | z-score of subpopulation abundance [12]: 2.77 | z-score of subpopulation abundance [13]: -1.65 | z-score of subpopulation abundance [14]: -1.33 | z-score of subpopulation abundance [15]: 0.57

C=CC1=C(C(=O)O)N2C(=O)[C@@H](NC(=O)/C(=N\OCC(=O)O)c3csc(N)n3)[C@H]2SC1 [Cefixime]
mean cell size [1]: 12.52 ± 0.039 | z-score of subpopulation abundance [2]: -0.61 | z-score of subpopulation abundance [3]: -0.33 | z-score of subpopulation abundance [4]: 0.43 | z-score of subpopulation abundance [17]: -0.5 | z-score of subpopulation abundance [5]: -0.02 | z-score of subpopulation abundance [6]: -0.13 | z-score of subpopulation abundance [7]: -0.97 | z-score of subpopulation abundance [8]: 0.1 | z-score of subpopulation abundance [9]: -0.25 | z-score of subpopulation abundance [10]: -0.16 | z-score of subpopulation abundance [11]: -0.72 | z-score of subpopulation abundance [12]: -0.25 | z-score of subpopulation abundance [13]: -0.75 | z-score of subpopulation abundance [14]: -1.01 | z-score of subpopulation abundance [15]: -0.73

C[C@@H](O)[C@H]1C(=O)N2C(C(=O)O)=C(SCCNC=N)C[C@H]12 [Imipenem]
mean cell size [1]: 12.26 ± 0.071 | z-score of subpopulation abundance [2]: 0.92 | z-score of subpopulation abundance [3]: -1.04 | z-score of subpopulation abundance [4]: 0.59 | z-score of subpopulation abundance [17]: 0.19 | z-score of subpopulation abundance [5]: -0.16 | z-score of subpopulation abundance [6]: 0.19 | z-score of subpopulation abundance [7]: 0.44 | z-score of subpopulation abundance [8]: -0.46 | z-score of subpopulation abundance [9]: 1.18 | z-score of subpopulation abundance [10]: -0.18 | z-score of subpopulation abundance [11]: -0.62 | z-score of subpopulation abundance [12]: 0.25 | z-score of subpopulation abundance [13]: 0.59 | z-score of subpopulation abundance [14]: 0.35 | z-score of subpopulation abundance [15]: -0.14

O=C1c2cccc3c2[C@H](CCC3)CN1[C@@H]1CN2CCC1CC2 [Palonosetron HCl]
mean cell size [1]: 11.92 ± 0.064 | z-score of prototroph abundance [16]: 0.21 | z-score of subpopulation abundance [2]: -0.37 | z-score of subpopulation abundance [3]: -0.13 | z-score of subpopulation abundance [4]: 0.17 | z-score of subpopulation abundance [17]: -0.32 | z-score of subpopulation abundance [5]: -0.38 | z-score of subpopulation abundance [6]: -0.39 | z-score of subpopulation abundance [7]: -0.69 | z-score of subpopulation abundance [8]: 0.33 | z-score of subpopulation abundance [9]: 0.37 | z-score of subpopulation abundance [10]: -0.31 | z-score of subpopulation abundance [11]: -0.05 | z-score of subpopulation abundance [12]: -0.58 | z-score of subpopulation abundance [13]: -0.03 | z-score of subpopulation abundance [14]: -0.02 | z-score of subpopulation abundance [15]: -0.14
